Measurements: PubChem BioAssay AID1159580 (chemical genetic matrix, 2015)
Where “and” joins values, the source holds several entries; their conditions need not be identical. Equal values may be shown once. Screen size: about 5,500 compounds; about 2,000 (36%) were called active. Inconclusive results (about 18%) are left out. Cut-off read from the data, not from the text of the source: active = normalized growth mostly below about 0.91 (no sharp cut-off); inconclusive = no clear call, values can overlap the other calls; inactive = mostly above about 0.92. Some of the results follow.

Test: chemical genetic growth profiling, strain panel (AID 1159580);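 note: tested at 20 µM; growth read once vehicle control cultures reached saturation at 30 °C; 1 = growth at the plate median or of vehicle wells; lower values mean less growth of the strain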
Conditions: growth OD

Measured: normalized growth

CC1=C(CC(=O)O)c2cc(F)ccc2/C1=C\c1ccc(S(C)=O)cc1 (stereo unspecified)
inactive: S. cerevisiae deletion strains, locus YJR075W, strain HOC1, hits give low values 1 | S. cerevisiae deletion strains, locus YKL009W, strain mrt4, hits give low values 0.993 | S. cerevisiae deletion strains, locus YKL068W, hits give low values 1.01 | S. cerevisiae deletion strains, locus YKL085W, strain MDH1 (second series), hits give low values 1.02 | S. cerevisiae deletion strains, locus YKL085W, strain MDH1, hits give low values 1.02 | S. cerevisiae deletion strains, locus YKL160W, strain elf1, hits give low values 1 | S. cerevisiae deletion strains, locus YKL190W, strain CNB1, hits give low values 1.01 | S. cerevisiae deletion strains, locus YKR001C, strain vps1, hits give low values 0.997 | S. cerevisiae deletion strains, locus YKR026C, strain gcn3, hits give low values 1.01 | S. cerevisiae deletion strains, locus YKR091W, strain srl3, hits give low values 1.02 | S. cerevisiae deletion strains, locus YLL001W, strain dnm1, hits give low values 0.998 | S. cerevisiae deletion strains, locus YLL026W, hits give low values 1.03 | S. cerevisiae deletion strains, locus YLL041C, strain sdh2, hits give low values 1.02 | S. cerevisiae deletion strains, locus YLR027C, strain aat2, hits give low values 1.02 | S. cerevisiae deletion strains, locus YLR039C, strain RIC1, hits give low values 1.01 | S. cerevisiae deletion strains, locus YLR058C, strain SHM2, hits give low values 1 | S. cerevisiae deletion strains, locus YLR102C, strain apc9, hits give low values 1.02 | S. cerevisiae deletion strains, locus YLR113W, strain HOG1, hits give low values 1 | S. cerevisiae deletion strains, locus YLR221C, strain rsa3, hits give low values 0.999 | S. cerevisiae deletion strains, locus YLR258W, strain gsy2, hits give low values 1.01 | S. cerevisiae deletion strains, locus YLR262C, strain YPT6 (second series), hits give low values 1.02 | S. cerevisiae deletion strains, locus YLR262C, strain YPT6, hits give low values 0.995 | S. cerevisiae deletion strains, locus YLR268W, strain sec22, hits give low values 1.06 | S. cerevisiae deletion strains, locus YLR320W, strain mms22, hits give low values 1 | S. cerevisiae deletion strains, locus YLR330W, strain CHS5, hits give low values 1.01 | S. cerevisiae deletion strains, locus YLR342W, strain FKS1 (second series), hits give low values 1.02 | S. cerevisiae deletion strains, locus YLR342W, strain FKS1, hits give low values 0.99 | S. cerevisiae deletion strains, locus YLR357W, strain rsc2, hits give low values 1.05 | S. cerevisiae deletion strains, locus YLR370C, strain arc18, hits give low values 1.03 | S. cerevisiae deletion strains, locus YLR371W, strain rom2, hits give low values 1.03 | S. cerevisiae deletion strains, locus YLR384C, strain iki3, hits give low values 1.02 | S. cerevisiae deletion strains, locus YLR418C, strain cdc73, hits give low values 1.02 | S. cerevisiae deletion strains, locus YML016C, strain PPZ1, hits give low values 1 | S. cerevisiae deletion strains, locus YML032C, strain rad52, hits give low values 1.03 | S. cerevisiae deletion strains, locus YML120C, strain ndi1, hits give low values 1.03 | S. cerevisiae deletion strains, locus YML124C, strain tub3, hits give low values 1.01 | S. cerevisiae deletion strains, locus YMR058W, strain fet3, hits give low values 1.03 | S. cerevisiae deletion strains, locus YMR078C, strain ctf18, hits give low values 1.01 | S. cerevisiae deletion strains, locus YMR125W, strain sto1, hits give low values 1.02 | S. cerevisiae deletion strains, locus YMR129W, hits give low values 1.02 | S. cerevisiae deletion strains, locus YMR205C, strain PFK2, hits give low values 1.03 | S. cerevisiae deletion strains, locus YMR223W, strain ubp8, hits give low values 0.995 | S. cerevisiae deletion strains, locus YMR231W, strain pep5, hits give low values 1.02 | S. cerevisiae deletion strains, locus YMR263W, strain SAP30, hits give low values 1.01 | S. cerevisiae deletion strains, locus YMR307W, strain GAS1, hits give low values 1 and 1.02 | S. cerevisiae deletion strains, locus YNL067W, strain RPL9B, hits give low values 1.01 | S. cerevisiae deletion strains, locus YNL071W, strain lat1, hits give low values 1.02 | S. cerevisiae deletion strains, locus YNL128W, strain TEP1, hits give low values 1.03 | S. cerevisiae deletion strains, locus YNL153C, strain GIM3, hits give low values 1.01 and 1.06 | S. cerevisiae deletion strains, locus YNL175C, strain NOP13, hits give low values 1.02 | S. cerevisiae deletion strains, locus YNL183C, strain NPR1, hits give low values 0.946 | S. cerevisiae deletion strains, locus YNL197C, strain WHI3, hits give low values 1.02 | S. cerevisiae deletion strains, locus YNL209W, strain ssb2, hits give low values 1.02 | S. cerevisiae deletion strains, locus YNL224C, strain SQS1, hits give low values 1.02 | S. cerevisiae deletion strains, locus YNL233W, strain BNI4, hits give low values 1.01 | S. cerevisiae deletion strains, locus YNL248C, strain rpa49, hits give low values 1 | S. cerevisiae deletion strains, locus YNL250W, strain rad50, hits give low values 1.01 | S. cerevisiae deletion strains, locus YNL271C, strain bni1, hits give low values 1.01 | S. cerevisiae deletion strains, locus YNL298W, strain CLA4, hits give low values 0.991 | S. cerevisiae deletion strains, locus YNL307C, strain MCK1, hits give low values 1.03 | S. cerevisiae deletion strains, locus YNL322C, strain KRE1 (second series), hits give low values 1.02 | S. cerevisiae deletion strains, locus YNL322C, strain KRE1, hits give low values 1.01 | S. cerevisiae deletion strains, locus YNR049C, strain mso1, hits give low values 1.03 | S. cerevisiae deletion strains, locus YNR052C, strain pop2, hits give low values 1.02 | S. cerevisiae deletion strains, locus YOL006C, strain TOP1, hits give low values 0.99 | S. cerevisiae deletion strains, locus YOL012C, strain htz1 1.13 | S. cerevisiae deletion strains, locus YOL147C, strain pex11, hits give low values 1.02 | S. cerevisiae deletion strains, locus YOR001W, strain rrp6, hits give low values 1.04 | S. cerevisiae deletion strains, locus YOR061W, strain CKA2, hits give low values 1 | S. cerevisiae deletion strains, locus YOR069W, strain VPS5, hits give low values 1.01 | S. cerevisiae deletion strains, locus YOR070C, strain gyp1, hits give low values 1.01 | S. cerevisiae deletion strains, locus YOR080W, strain dia2, hits give low values 1.04 | S. cerevisiae deletion strains, locus YOR083W, strain WHI5 (second series), hits give low values 1.03 | S. cerevisiae deletion strains, locus YOR083W, strain WHI5, hits give low values 0.986 | S. cerevisiae deletion strains, locus YOR106W, strain vam3, hits give low values 1.01 | S. cerevisiae deletion strains, locus YOR136W, strain idh2, hits give low values 1.01 | S. cerevisiae deletion strains, locus YOR144C, strain elg1, hits give low values 1.02 | S. cerevisiae deletion strains, locus YOR184W, strain ser1, hits give low values 1.01 | S. cerevisiae deletion strains, locus YOR231W, strain MKK1, hits give low values 0.975 | S. cerevisiae deletion strains, locus YOR265W, strain rbl2, hits give low values 1.02 | S. cerevisiae deletion strains, locus YOR270C, strain vph1, hits give low values 1.04 | S. cerevisiae deletion strains, locus YOR290C, strain snf2, hits give low values 1.02 | S. cerevisiae deletion strains, locus YOR316C, strain cot1, hits give low values 1.02 | S. cerevisiae deletion strains, locus YPL051W, strain arl3, hits give low values 0.996 | S. cerevisiae deletion strains, locus YPL055C, strain LGE1, hits give low values 0.98 | S. cerevisiae deletion strains, locus YPL078C, strain atp4, hits give low values 1.01 | S. cerevisiae deletion strains, locus YPL106C, strain sse1, hits give low values 1.03 | S. cerevisiae deletion strains, locus YPL240C, strain hsp82, hits give low values 1.02 | S. cerevisiae deletion strains, locus YPL241C, strain CIN2, hits give low values 1.01 | S. cerevisiae deletion strains, locus YPL256C, strain CLN2, hits give low values 0.994 | S. cerevisiae deletion strains, locus YPR119W, strain clb2, hits give low values 1.02 | S. cerevisiae deletion strains, locus YPR141C, strain kar3, hits give low values 1.02 | S. cerevisiae deletion strains, locus YPR163C, strain tif3, hits give low values 1.02 | S. cerevisiae deletion strains, locus YPR167C, strain met16, hits give low values 1.02 | S. cerevisiae deletion strains, strain wtn01, hits give low values 1.03 | S. cerevisiae strains, strain wild type, hits give low values 1.01
